# Bioassay records as filed in PubChem BioAssay.
# Hits are enriched below; roughly 2.8% of the tested compounds scored in any of these assays.
# rCAG RNA binder = binds r(CAG) RNA repeats | r(CAG) RNA repeat, TO-PRO-1 dye displacement fluorescence | 370,000 compounds, 1.3% hits | inhibition, % at 3 µM | AID 651821;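 active = inhibition above the plate cutoff, the mean of all test compounds on that plate plus 3 SD, cut at about 35% in these data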;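 note: 0% = DMSO alone and 100% = 100 µM mitoxantrone as full dye displacement; higher means more dye released from RNA so lower well fluorescence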
# MsrA act = activators of bovine methionine sulfoxide reductase A; AID 602163; activation, % at 10.6 µM; 360,000 compounds, 0.3% hits; purified bovine MsrA, absorbance read-out; in the data active = activation above about 7.5%;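 note: 0% = vehicle and 100% = reference activator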
# HGIII-sPLA2 inh = Blocks human group III sPLA2 activity | AID 743126 | Q9NZ20 | QFRET BODIPY PC-A2 liposome hydrolysis, fluorescence | inhibition, % at 12.2 µM | 370,000 compounds, 0.56% hits;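 active = inhibition above mean plus 3 SD of compounds lying within the high and low control bounds, cut at about 19% in these data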;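 note: 0% = median of test compound wells and 100% = no enzyme DMSO wells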
# Target sequence (Q9NZ20 whole entry, looked up): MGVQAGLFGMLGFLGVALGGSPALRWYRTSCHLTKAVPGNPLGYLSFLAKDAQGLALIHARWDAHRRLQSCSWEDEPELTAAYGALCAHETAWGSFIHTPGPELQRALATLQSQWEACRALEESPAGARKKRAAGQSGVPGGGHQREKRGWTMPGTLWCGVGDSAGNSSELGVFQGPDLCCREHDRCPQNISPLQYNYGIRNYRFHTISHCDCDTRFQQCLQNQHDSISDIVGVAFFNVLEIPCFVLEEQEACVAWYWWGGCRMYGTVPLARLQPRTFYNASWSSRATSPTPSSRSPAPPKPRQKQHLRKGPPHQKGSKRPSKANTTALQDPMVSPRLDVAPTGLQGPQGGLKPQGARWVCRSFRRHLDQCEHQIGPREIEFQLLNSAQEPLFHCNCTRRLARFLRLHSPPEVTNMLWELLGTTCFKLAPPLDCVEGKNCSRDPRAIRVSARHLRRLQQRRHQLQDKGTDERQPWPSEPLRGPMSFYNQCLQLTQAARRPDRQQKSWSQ
# MsrA inhibitor = inhibitors of bovine MsrA; purified bovine MsrA, absorbance read-out; inhibition, % at 15.5 µM; 360,000 compounds, 0.75% hits; in the data active = inhibition above about 4.5%;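 note: 0% = vehicle wells with enzyme and 100% = reference inhibitor wells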
# rCAG binder conf = r(CAG) RNA repeat binding, confirmation. inhibition, % at 3 µM. AID 652065. TO-PRO-1 dye displacement fluorescence. 4,300 compounds, 70% hits. shares compounds with rCAG RNA binder;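 active = inhibition above a per-plate cutoff, the mean inhibition of sample wells plus 3 SD, cut at about 35% in these data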;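 note: loss of TO-PRO-1 fluorescence as compound displaces dye from 1x1 AA loop RNA; 0% = DMSO only wells and 100% = 100 µM mitoxantrone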
# dCAG dye counter = counter-screen for rCAG RNA binders: DNA CAG dye complex inhibitors. 4,300 compounds, 94% hits. inhibition, % at 3 µM. shares compounds with rCAG RNA binder. d(CAG) DNA oligo TO-PRO-1 dye displacement, fluorescence;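 active = inhibition above its plate's cutoff, the mean test-well inhibition plus 3 SD, cut at about 4.8% in these data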;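 note: 0% = DNA dye mix with DMSO and 100% = 100 µM mitoxantrone; hits displace the dye from DNA and so lower well fluorescence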
# Starred values were filed as active, the others as inactive; / = no result given.
SMILES,rCAG RNA binder,MsrA act,HGIII-sPLA2 inh,MsrA inhibitor,rCAG binder conf,dCAG dye counter
COC(=O)c1cccc(NC(=O)/C=C/c2ccc([N+](=O)[O-])cc2)c1,8.0,-3.9,-28.6,1.2,/,/
N#CC12CCCCC1CC1CCCCC1(C#N)N2Cc1ccccn1 (stereo not drawn),-5.6,-4.1,4.9,-0.2,/,/
CCN(CCCNc1cc2c(c(N)c1S(=O)(=O)O)C(=O)c1ccccc1C2=O)c1ccccc1,73.5*,-2.9,-14.8,0.4,81.4*,54.3*
Cc1ccc2nc(-c3cccc(Cl)c3)c(Cc3ccccc3)n2c1,7.3,-2.3,0.9,-0.8,/,/
COC(=O)c1ccc(CN(c2ccc(C(=O)O)c(O)c2)S(=O)(=O)c2ccc(Cl)c([N+](=O)[O-])c2)cc1,43.1*,-0.8,-48.3,0.6,52.4*,17.6*
Cc1ccc(C(=O)N2CCCCCC2)cc1S(=O)(=O)N1CCOCC1,-6.5,-2.5,-4.8,0.0,/,/
Cc1c(CCC(=O)NCCC(=O)O)c(=O)oc2c(C)c3oc4c(c3cc12)CCCC4,41.9*,-3.8,-11.1,0.7,38.2*,10.3*
CCOc1ccccc1OCC(=O)OCC(=O)NNC(=O)c1ccc([N+](=O)[O-])cc1,4.6,-1.9,-2.6,0.7,/,/
O=C(COC(=O)c1cc(S(=O)(=O)N2CCCC2)ccc1O)Nc1ccc(SC(F)F)cc1,45.5*,-1.3,-25.5,0.2,40.4*,11.1*
CCc1cc(C(=O)N=Nc2c(O)[nH]c3ccc([N+](=O)[O-])cc23)c2ccccc2n1,41.6*,-9.0,-11.0,-0.4,35.2*,22.3*
CC(C)/C=N/Nc1nc2c(c(=O)n(C)c(=O)n2C)n1C,-2.0,-3.1,-6.3,-0.1,/,/
O=C(O)CCCN1C(=O)/C(=C/C=C/c2ccco2)SC1=S,60.3*,-6.2,-13.2,-0.5,50.8*,18.6*
CC(C)(C)n1nnnc1C(c1ccccn1)N(Cc1ccccc1)Cc1ccc(Cl)cc1 (stereo not drawn),2.7,-2.4,-6.6,0.7,/,/
CC1CCN(C(=O)c2ccc3c(c2)C(=O)c2ccccc2-3)CC1,0.5,-3.2,-0.6,0.5,/,/
Cc1n[nH]c(=S)n1-c1cccc(Cl)c1,3.4,5.9,7.6,2.0,/,/
CCCCCCCC(=O)Nc1ccc(S(=O)(=O)Nc2nccs2)cc1,54.9*,-2.2,-43.4,-0.2,41.0*,18.4*
O=C(NCCc1ccccc1)c1ccc2c(=O)[nH]c3c(C(=O)NCC4CCCO4)sc(=S)n3c2c1 (stereo not drawn),91.0*,-1.6,-7.4,0.3,93.1*,71.1*
Cc1nc(NS(=O)(=O)c2ccccc2)sc1NC(=O)Nc1ccc(Cl)cc1,48.5*,0.4,-9.9,1.5,38.1*,15.1*
CCCc1cc(=O)[nH]c(SCc2ccccc2Cl)n1,2.5,-1.9,-14.0,1.7,/,/
c1ccc(-c2cc3c(N4CCCC4)ncnc3s2)cc1,2.1,-11.1,4.4,0.0,/,/
COc1ccc(-c2nn(-c3ccccc3)cc2CNCCN2CCOC2=O)c(F)c1,-4.4,-0.9,1.8,0.4,/,/
O=C(O)Cn1c(SCCOc2ccccc2)nc2ccccc21,4.5,-3.1,-0.5,0.3,/,/
Clc1ccc(-c2nc3ccc(Br)cn3c2Cc2cccc(Cl)c2)cc1,37.6*,-5.2,-24.9,-0.4,32.5,9.2*
Cc1ccc(OCCCC(=O)Nc2ccc(S(=O)(=O)Nc3cc(C)on3)cc2)cc1,48.9*,-3.4,-46.0,-0.2,36.2*,11.8*
CC(=O)Oc1cccc(NC(=O)c2cccc(C(=O)Nc3cccc(OC(C)=O)c3)c2)c1,1.1,-0.6,-17.1,-0.3,/,/
SMILES,rCAG RNA binder,MsrA act,HGIII-sPLA2 inh,MsrA inhibitor,rCAG binder conf,dCAG dye counter
CC(C)OCCCNC(=O)Cn1nc(-c2ccccc2)ccc1=O,-3.7,-0.6,2.1,1.4,/,/
CCc1ccc([C@@H]2CC=C(C(=O)O)[C@H](c3ccccc3F)N2S(=O)(=O)c2ccc(C)cc2)cc1,68.8*,-8.0,-32.1,0.2,72.8*,34.7*
O=C(CSc1nnc(-c2ccc(Cl)cc2)n1Cc1ccco1)Nc1ccc(S(=O)(=O)Nc2nccs2)cc1,76.9*,/,-10.3,/,68.6*,32.0*
CC1(C(=O)NS(=O)(=O)c2ccccc2Cl)CCN1C(=O)c1ccccc1CCc1ccccc1 (stereo not drawn),57.1*,-2.0,-32.4,0.4,63.0*,18.9*
COc1ccccc1C(=O)NNC(=S)NC(=O)c1cc(OC)c(OC)c(OC)c1,0.6,-9.8,7.0,0.1,/,/
Cc1ccc(CNC(=O)C(C)OC(=O)c2ccco2)cc1 (stereo not drawn),56.5*,-3.8,2.7,-0.8,1.7,-1.2
COc1ccc2nc(-c3ccco3)c(-c3ccco3)nc2c1,58.6*,-3.0,-9.0,2.1,32.5,12.9*
CC(C)CSC1=NSC2=NC(=O)/C(=C\c3coc4ccccc4c3=O)C(=N)N12,61.0*,2.0,-37.8,1.1,58.9*,55.1*
COc1ccc(OCc2cc(/C=N\NC(=O)c3ccccc3)ccc2OC)cc1,11.1,-4.3,-4.3,0.7,/,/
O=C(O)C(Cc1ccccc1)N1C(=O)/C(=C/C=C/c2ccco2)SC1=S (stereo not drawn),89.9*,-8.8,0.5,1.2,92.5*,68.1*
COc1cc(OC)c(CN2CCCN(C)CC2)cc1Br,-3.6,-2.5,7.3,1.2,/,/
COc1cccc(CNc2ccc(S(=O)(=O)N3CCN(C)CC3)cn2)c1,1.8,-4.5,9.0,0.6,/,/
COc1ccc(S(=O)(=O)/N=C2/NC(=O)/C(=C/c3ccco3)S2)cc1,85.0*,-4.2,-16.5,1.5,41.7*,11.1*
Cc1cc(CN(C)C(=O)CC2C(=O)NCCN2CC(c2ccccc2)c2ccccc2)on1 (stereo not drawn),-0.1,-1.1,0.8,2.1,/,/
CCOc1cc(/C=C2/C(=O)NN(c3cccc(Cl)c3)C2=O)ccc1O,46.5*,-3.2,-12.5,2.1,22.6,7.5*
O=C(Nc1ccc(F)cc1)C1CCCN(S(=O)(=O)c2cccc3nonc23)C1 (stereo not drawn),0.1,-2.8,-7.2,-0.8,/,/
O=C(O)c1ccc2c(c1)C(=O)N(CCCCCCCN1C(=O)c3ccc(C(=O)O)cc3C1=O)C2=O,37.2*,-2.7,-5.9,-0.7,23.1,3.6
C[C@@H](c1ccccc1)N1C[C@H](COCc2ccccc2)Oc2cc(N3CCC[C@H]3CO)ccc2S1(=O)=O,8.5,0.3,-4.8,-0.4,/,/
CC1CCN(S(=O)(=O)c2ccc3c(c2)c(=O)c(C(=O)NCc2cccs2)cn3C)CC1,42.9*,-5.3,12.8,1.0,9.8,7.5*
Cc1ccc(-c2csc(NC(=O)CSc3nc(C)cc(=O)[nH]3)n2)cc1,55.7*,/,-25.4,-0.8,54.5*,19.3*
Cc1ccc(N/N=C(\C#N)C(=O)c2ccsc2)cc1,21.9,-7.9,-16.2,0.0,/,/
COc1ccc(C2=NOC(Cn3nc(-c4ccccc4C)cc3C(=O)O)C2)cc1 (stereo not drawn),38.8*,-13.8,-19.5,0.8,19.5,5.0*
CC(=O)c1ccc(NC(=O)CSc2ccsc2[N+](=O)[O-])cc1,35.0*,-13.5,-5.0,-0.4,19.9,14.0*
